Screening results from PubChem.
Pf Dd2 inh = qHTS Primary assay for Inhibitors of Plasmodium falciparum Dd2 growth in vitro; AID 1347417, 2020; P. falciparum Dd2 growth, SYBR Green, 72 h; Potency, µM (doses to about 28.9 µM), inactives show at the highest dose activity, negative = inhibition, actives largely listed as inhibitors; 4.3% of 120,000 active; active = well fitted inhibition curve with a large enough effect;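 also: plate controls were DMSO vehicle for no effect and reference drug for full effect; nearly all actives have a fitted effect of over 65% in size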
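Infected erythrocytes (Dd2, 0.3% parasitemia, 2.5% hematocrit final) are added to compound in RPMI-1640/Albumax II medium, grown 72 h at 37C in low oxygen, then lysed with saponin/Triton-X containing SYBR Green and read by fluorescence.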
* hit, by the source's call; i = inactive; [ ] = remark or other dose. The full list was thinned out, with hits kept by preference. Potency is read from the fitted curve at half-maximal effect.

SMILES	Pf Dd2 inh
COc1ccc(NC(=O)N[C@H]2C[C@@H](c3nc(-c4ccncc4)no3)N(C)C2)cc1	-2%[44.1 µM]
CCc1ccc(-c2cn3c(n2)sc2cc(C(=O)NCC(C)c4ccccc4)ccc23)cc1 (centres undefined)	-1%
COCCn1c(CNC(=O)c2ccc(C)cc2)nc2cccnc21	17%
Cc1ccc(-c2nnc(Nc3cccc(Br)c3)c3ccccc23)cc1S(=O)(=O)N1CCN(C)CC1	7.9µM*
CC(=O)N1c2ccc(S(=O)(=O)NCC3CCC(C(=O)Nc4ccc(F)cc4)CC3)cc2CC1C (centres undefined)	i
COc1cc(OC)c(NC(=O)Cn2c(=O)nc(-c3ccccc3)c3ccccc32)cc1Cl	-18%
CCn1ccnc1CN(C)Cc1cn(C)nc1-c1ccc(Oc2ccccc2)cc1	-4%
COCC(=O)N1CCc2cc(OC)c(OC)cc2C1COc1ccc2c(C)cc(=O)oc2c1 (centres undefined)	11%
CCN1C(=O)C2(CCN(S(=O)(=O)c3ccc(C)c(C)c3)CC2)c2ccccc21	i
Cn1c(=O)cc(SCC(=O)N2CCN(c3ccccc3)CC2)c2ccccc21	i
Cc1cc(F)ccc1OC1CN(Cc2ccc(C#N)cc2)C1	i
CCn1cc(C(=O)N2CCOc3c(O)cc(-c4ccccc4C)cc3C2)cn1	13µM*
Cc1cccc(-n2c(SCC(=O)Nc3ccccc3Cl)nc3n[nH]c(C)c3c2=N)c1	i
CCn1ccc(C(=O)N2CCC(c3noc(-c4ccncc4)n3)C2)n1 (centres undefined)	i[5.79 µM]
Fc1ccccc1-c1noc(-c2nc(-c3ccccc3F)no2)n1	-1%
CN1C(=O)C2(SCC(=O)N2c2ccc(Cl)cc2)c2ccccc21 (centres undefined)	i
O=C(CCC1CCCN(Cc2cc3c(cc2Cl)OCO3)C1)Nc1ccccc1F (centres undefined)	-25%
O=C(Nc1ccc(C(F)(F)F)cc1)c1cc(S(=O)(=O)NC2CCCCCC2)ccc1F	5.6µM*
COc1cccc(CCC(=O)N2CCC(c3nn(C)c4c3COCC4)CC2)c1	i[5.79 µM]
Cc1cc2nc3n(c(=O)c2n1CC(=O)N1CCN(c2ccc(F)cc2)CC1)CCCCC3	-20%
Cc1cccc(N2CCN(C(=O)C3CCCN(S(=O)(=O)c4ccc5c(c4)oc(=O)n5C)C3)CC2)c1C (centres undefined)	11µM*
CCOc1ccccc1CN1CCC2(CCN([S+](=O)([O-])c3ccc(C)cc3)CC2)Oc2ccccc21	4µM*
COC(=O)c1c(NC(=O)c2ccc(S(=O)(=O)N3CCCCC3C)cc2)sc2c1CCN(C(C)C)C2 (centres undefined)	11µM*
CCOc1ccc(NC(=O)C2CCCN(S(=O)(=O)c3ccc4[nH]c(=O)ccc4c3)C2)cc1 (centres undefined)	4%
CN1CCN(c2ccc3ncc(Nc4ccc(OC(F)(F)F)cc4)n3n2)CC1	3.5µM*
SMILES	Pf Dd2 inh
O=[S+]([O-])(c1ccc(Cl)cc1)c1nnn2c1nc(NCc1ccncc1)c1ccccc12	11%
CC1=NOC2(CCN(Cc3cccc4ccccc34)C2)C1 (centres undefined)	i
COc1cccc(N2CCN(Cc3nnc(-c4ccc5c(c4)OCO5)o3)CC2)c1	-5%
COc1ccccc1OCC(=O)Nc1nc2c(s1)CC(C)CC2 (centres undefined)	86%
COc1ccc(-c2cc(N3CCC(NC(=O)c4cc(C)ccc4C)C3)n[nH]2)cc1 (centres undefined)	i
Cc1cccc(C)c1-n1ncc(C(=O)O)c1C1CCN(C(=O)OC(C)(C)C)CC1	-2%
CCCN(CCC)C(=O)[C@@]12CCCC[C@H]1N(CCC(C)C)C(=O)CC2	10µM*
CC1(C(=O)NCCc2ccccc2)CCCCC(=O)N1 (centres undefined)	8%
COC[C@@H]1CN(Cc2ccc(Br)o2)C[C@H]1C(=O)NC1CC1	1%
CC1=C[C@@H](CNC(=O)c2cnccn2)[C@H](C(C)C)C[C@H]1Cc1nnc(-c2ccccc2F)o1	-6%
Cc1nn(-c2ccccc2)c(C)c1[C@@H]1C=C[C@@H](NC(=O)CCCC(=O)O)C1	-1%[44.1 µM]
COc1cccc(Nc2ccc3c(n2)C(C)(C(=O)NC(C)C)CN(C)C3)c1 (centres undefined)	2.5µM*
Cn1cc(CN2CCN3C(=O)N(C4CCCCC4)C[C@H]3C2)cn1	i
Cn1ccc(C(=O)NCc2nnc3n2C(C(=O)NCc2ccc(F)cc2)CC3)n1 (centres undefined)	17%
O=c1n(-c2ccc(F)cc2F)nc2n1CCN(CC1CCCCC1)C2	i
COc1ccc(Nc2ccc3c(n2)CN(Cc2ccccc2)C(=O)CO3)cn1	i
CCOc1cc(-c2cc(C(=O)O)c3c(-c4ccccc4)[nH]nc3n2)ccc1O	-3%
O=C(c1nc(-c2cccc(C(F)(F)F)c2)c2cnccn12)N1CCOCC1	-4%
C[C@@H]1C(=O)O[C@H]2[C@H]1CC[C@@]1(C)Cc3sc(NC(=O)c4ccncc4)nc3[C@@H](C)[C@H]21	i
CCOc1ccc(C2CC(=O)Nc3c2c(C)nn3CC(=O)O)c(OCC)c1C (centres undefined)	-15%
Cc1ccccc1CN1C(=O)c2ccccc2Sc2ccc(C(=O)OCc3ccco3)cc21	8.9µM*
CN1C[C@H]2CN(Cc3ccc(C(F)(F)F)cc3)CCN2C1=O	10%[44.1 µM]
CCN1C(=O)C2(CCN(S(=O)(=O)c3cccc(C)c3)CC2)c2ccccc21	i
COc1cccc(N2CCN(C(=O)c3cnc4c(C)cccn4c3=O)CC2)c1	-11%
Cc1ccc(-c2ncc(C(=O)N(C)Cc3nc(CC(C)C)no3)c(=O)[nH]2)cc1	-1%
SMILES	Pf Dd2 inh
O=c1cc(-c2ccccc2)c2ccc3c(c2o1)CN(Cc1cccc(Cl)c1)CO3	0.63µM*
COc1cccc(C2=C(C(C)=O)Sc3nnc(C4CCCCC4)n3N2C(C)=O)c1	1.3µM*
Cc1ccc(C#N)c(-c2cc(NCc3cccnc3)nc3[nH]ccc23)n1	-24%
COc1ccc(CN(CCC(c2ccc3c(c2)OCO3)c2ccccc2OC)C(C)=O)cc1 (centres undefined)	-15%
COCCNc1nc2cc(C(=O)N[C@@H]3CC[C@@H](N)C3)ccc2n1C	4%
COc1ccc(-c2cc(N3CCCC(NC(=O)CCc4ccccc4OC)C3)n[nH]2)cc1 (centres undefined)	-3%
O=C(NCc1ccc(F)cc1)c1ccc(Nc2nc3ccccc3n3nnnc23)cc1	-21%
O=S(=O)(c1ccccc1F)N1CC(c2nc(Cc3ccccc3)no2)C1	-15%
CCN(CC)c1ccc(NC(=O)CCS(=O)(=O)c2cccc3nsnc23)c(C)c1	-10%
CCCCN(CCCC)CCNC(=O)c1cn(CC)c2ccc(S(=O)(=O)N(C)C3CCCCC3)cc2c1=O	-18%
CC(=O)Nc1ccc(N(C(=O)Cn2nnc3ccccc32)C(C(=O)NCc2ccccc2)c2ccc(C)cc2)cc1 (centres undefined)	11µM*
Cc1ccc(-c2noc([C@@H]3C[C@@H](O)CN3C3CCN(C)CC3)n2)cc1F	i
COCCN1CC(C(=O)NCc2sc3ccccc3c2Cl)CCC1=O (centres undefined)	i
COCCCNC(=O)c1cnc2c(c1)N(C(=O)Cc1ccc(C(C)C)cc1)CCC2	10%[44.1 µM]
